Compound activity: PubChem BioAssay, National Center for Advancing Translational Sciences (NCATS)
DRD3 agonist: D3 dopamine receptor (human) agonism. max activation, %. hit rate 0.58% among 410,000. AID 652048. D3R DiscoveRx beta-arrestin cells, luminescence, 90 min. P35462; in the data active means max activation above about 30%
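Agonist mode: compounds and dopamine controls were applied to plated cells for 90 min at 37 degrees C after an overnight attachment at 1500 cells/well. Luminescent read-out followed 30 - 60 minutes at room temperature with DiscoveRx detection reagent.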
DRD3 antagonist: antagonists of human D3 dopamine receptor; P35462; D3R cells, DiscoveRx beta-arrestin luminescence, antagonist mode; stronger effect = lower value; max response, negative = inhibition, %; hit rate 2.5% among 360,000; in the data active means max response below about -50%; inconclusive means no clear call, values can overlap the other calls
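Cells expressing the human receptor were seeded at 1500 cells/well, incubated overnight at 37 degrees C in 5% CO2, then exposed to library compounds with dopamine controls for 90 minutes at 37 degrees C before luminescent detection.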
D1 potentiator: potentiators of human D1 dopamine receptor; P21728; HEK293 TREx D1 cells, calcium flux, dopamine EC20 potentiation; potentiation, % at 10 µM; hit rate 0.036% among 360,000; AID 504651; in the data active means potentiation above about 30%
Target sequence (P21728 whole entry, looked up): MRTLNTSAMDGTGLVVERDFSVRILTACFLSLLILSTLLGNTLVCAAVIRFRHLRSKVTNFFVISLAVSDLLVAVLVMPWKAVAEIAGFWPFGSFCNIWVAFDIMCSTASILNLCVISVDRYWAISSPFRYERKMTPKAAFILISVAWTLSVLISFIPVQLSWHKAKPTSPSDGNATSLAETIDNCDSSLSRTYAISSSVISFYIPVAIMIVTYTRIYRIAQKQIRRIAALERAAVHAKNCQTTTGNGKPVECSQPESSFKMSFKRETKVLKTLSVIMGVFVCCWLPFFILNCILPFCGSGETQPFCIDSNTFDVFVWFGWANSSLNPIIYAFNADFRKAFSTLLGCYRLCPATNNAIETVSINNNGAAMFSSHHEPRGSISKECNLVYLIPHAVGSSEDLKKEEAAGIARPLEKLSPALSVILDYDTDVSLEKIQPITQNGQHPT
D1 antag: antagonists of human D1 dopamine receptor; P21728; HEK293 TREx D1 cells, calcium flux, dopamine EC80; stronger effect = lower value; activity change, negative = inhibition, % at 10 µM; hit rate 3.2% among 360,000; AID 504652; in the data active means activity change below about -30%
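Compound effects on dopamine-evoked calcium signalling were measured in tetracycline-induced HEK293 Trex D1 cells. Dopamine at EC80 followed a 180 s compound pre-read, and fluorescence was tracked kinetically for 180 s more.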
D1 ag: human D1 receptor agonism; hit rate 1% among 360,000; P21728; AID 504660; HEK293 T-REx D1 cells, calcium flux, agonist mode; activation, % at 2 µM; in the data active means activation above about 30%
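Tetracycline-induced HEK293 TREx D1 cells, force-coupled to calcium signalling, were dye-loaded with a no-wash calcium kit. Compound was pin-added after a 10 s baseline. Fluorescence was read kinetically at 1 cycle/s for 180 s, with calcium rises flagged as agonism.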
Numbers stand for hits; . = inactive; ? = inconclusive; / = not tested or not shown. An excerpt weighted towards active compounds, which were near 6.1% of everything screened.

SMILES	DRD3 agonist	DRD3 antagonist	D1 potentiator	D1 antag	D1 ag
CC(Nc1cc(N2CCNCC2)ccc1[N+](=O)[O-])c1ccccc1 (configuration not stated)	.	.	.	.	42
COC(=O)[C@]1(Cc2ccccc2)N[C@H](CN(C)C(C)=O)[C@@H]2C(=O)N(Cc3ccccc3)C(=O)[C@@H]21	.	-53	/	/	/
CC(CC(=O)O)CC(=O)Nc1ccccc1C(=O)O (configuration not stated)	.	.	.	-30	.
C(#Cc1ccccc1)C[N+]1(CC#Cc2cccc3ccccc23)CCCC1	.	.	.	.	.
O=C1CC(=O)N(CCNc2ncc(C(F)(F)F)cc2Cl)C(=O)N1	.	.	.	.	.
COC(=O)c1ccccc1NC(=O)c1ccc2c(c1)CCN2S(C)(=O)=O	.	/	.	.	.
Cc1ccc(Cn2c(SCC(=O)C(C)(C)C)nc3ccsc3c2=O)cc1	.	/	.	.	.
Cc1ccc(NC(=O)C(C)N2C(=O)c3ccccc3C2=O)cc1S(=O)(=O)N1CCOCC1 (configuration not stated)	.	.	.	-42	.
COc1cccc(CC2(CO)CCCN(C/C=C/c3ccccc3OC)C2)c1 (configuration not stated)	.	-82.5	.	.	32.8
O=C(CC1N=C2c3ccccc3N=C(SCc3ccccc3F)N2C1=O)NCc1ccc2c(c1)OCO2 (configuration not stated)	.	/	.	.	.
Cc1ccc(C(=O)N2CC=C(c3ccccc3)CC2)s1	.	.	.	.	.
c1cnc2c(C3NCCc4c3[nH]c3ccccc43)cccc2c1 (configuration not stated)	.	-87	.	-57	41
COCCOC(=O)C1=C(C)NC(C)=C(C(=O)OC/C=C/c2ccccc2)C1c1cccc([N+](=O)[O-])c1 (configuration not stated)	.	/	/	/	/
Cc1ccccc1C(=O)N/N=C/c1ccc([N+](=O)[O-])s1	.	.	.	.	.
COc1ccc(OCCNc2cc(N3CCCCC3)ccc2[N+](=O)[O-])cc1	.	.	.	.	.
CC(C)CCn1c(N)c(S(=O)(=O)c2cccs2)c2nc3ccccc3nc21	.	-87	.	.	.
COc1cccc(C2=NN(C(C)=O)C(c3cn(-c4ccccc4)nc3-c3cccs3)C2)c1 (configuration not stated)	.	/	.	.	.
COc1cccc(N2CCN(C(=O)c3ccc(CS(=O)c4cccc(Cl)c4)o3)CC2)c1 (configuration not stated)	.	/	.	.	.
CCSc1nnc2ccc(-c3ccc(C)cc3)nn12	.	.	.	.	59
Nc1cccc(-c2cn3cccnc3n2)c1	.	.	.	-30	.
C=CCOC(=O)/C(=C\c1ccccc1)NC(=O)c1ccco1	.	.	.	-43.1	.
CC(C)(C)C(=O)COC(=O)CNC(=O)c1ccc(Oc2ccccc2)cc1	.	.	.	-49.1	158.9
COc1ccc(OC)c(CCNC(=O)c2c3c(nc4ccccc24)C(=O)N(C2CCCCC2)C3)c1	.	/	.	.	.
COC1=C/C(=C/c2c(N)n3cc(C)sc3nc2=O)C=CC1=O	.	.	.	.	30.3
CCCCc1ccc(NC(=S)NCc2cccs2)cc1	.	.	.	-32	.
SMILES	DRD3 agonist	DRD3 antagonist	D1 potentiator	D1 antag	D1 ag
Cc1nc(Cl)c2c(n1)NC1=C(O2)C(=O)CCC1	.	.	.	.	38
COc1ccc(C2/C(=C(/O)c3ccc(C)cc3)C(=O)C(=O)N2CCCN2CCOCC2)cc1 (configuration not stated)	.	.	37	.	.
CCc1nc2c(OCc3ccc(F)cc3)cccn2c1N(C)C(=O)c1ccco1	.	.	/	/	/
Cc1ccc(/C=C/C(=O)N2CCCN(C(=O)/C=C/c3ccc(C)cc3)CC2)cc1	.	-58	.	.	.
COc1ccc(NS(=O)(=O)c2ccc(N3CCOCC3)c(N)c2)cc1	.	.	.	-32	.
Cc1ccccc1Nc1c(-c2ccccn2)nc2ccccn12	.	?	.	.	.
CCOc1ccc(N2CC(NC(=O)C3CCCCC3)CC2=O)cc1 (configuration not stated)	.	/	.	/	.
O=C(N/N=C/c1ccsc1)c1c[nH]c2ccccc12	.	.	.	-46	.
Cc1ccc(OCCn2cnc3c2c(=O)n(C)c(=O)n3C)cc1	.	.	.	-31.7	.
COc1ccc(NC(=O)CN2CCC(C(=O)c3ccc(C)cc3)CC2)c(OC)c1	.	-71	.	.	.
CCCC(O)c1nc2ccccc2n1CCCOc1ccc(Cl)cc1 (configuration not stated)	.	/	.	.	.
COc1ccc(-c2noc(CSc3nnc(C)n3-c3cccc(C)c3)n2)cc1	.	/	.	-34	.
Cc1ccc(CN2CCN(Cc3cccc(-n4cccn4)c3)CC2CCO)cc1 (configuration not stated)	.	-53	.	.	.
Cc1ccc(-c2nc3c(c(SCC(=O)Nc4cccc(C(=O)O)c4)n2)Cc2cccc(C)c2O3)cc1	/	/	.	.	.
c1ccc(CCCN2CCOCC2)cc1	.	.	.	.	.
Cn1c(=O)n(-c2ccc(F)c(Cl)c2)c(=O)c2sc3ccccc3c21	.	/	.	.	.
CC1CCCN(CCS(=O)(=O)c2ccccc2)C1 (configuration not stated)	.	.	/	/	/
CC[C@@]1(C(=O)OC)N[C@H](CN(C)S(=O)(=O)c2ccccc2)[C@@H]2C(=O)N(C)C(=O)[C@@H]21	34.1	.	/	/	/
CCN(CC)C(=O)[C@H]1C[C@H](CC(=O)NCCN2CCOCC2)C(=O)N2CCc3c([nH]c4ccc(Cl)cc34)[C@]12C	.	.	/	/	/
Fc1cc(F)cc(Nc2nc(NC3CCCC3)nc(C3CO3)n2)c1 (configuration not stated)	/	/	.	-36.9	74.5
O=C(NCCC1=CCCCC1)c1cccc(S(=O)(=O)N2CCCCC2)c1	.	.	.	-39	.
CCn1ncc(S(=O)(=O)N2CCN(c3cccc(OC)c3)CC2)c1C	.	.	.	-35.4	.
Oc1cccc(Nc2nc(-c3ccccc3Cl)nc3ccccc23)c1	.	.	.	.	.
Cc1c(C(=O)NC(C)c2ccccc2)sc2ncnc(N(C)C3CCCCC3)c12 (configuration not stated)	.	/	.	.	.
Cc1ccc(Nc2nc(C#N)nc(NC3CCCC3)n2)cc1	/	/	.	.	.
SMILES	DRD3 agonist	DRD3 antagonist	D1 potentiator	D1 antag	D1 ag
Cc1ccc(-n2c(C)nn(-c3ncc(C(F)(F)F)cc3Cl)c2=O)cc1	.	.	.	-47	.
NS(=O)(=O)Nc1c(Br)cc(Br)c2cccnc12	/	/	.	.	.
Cc1cc(-c2nc3ncccc3o2)ccc1NC(=O)c1ccc(Cl)cc1	.	/	.	.	.
Cc1ccc2nc(N3CCN(C)CC3)c(C#N)cc2c1	.	?	.	.	.
CN1CCN(c2nc(-c3ccccc3)ncc2S(=O)(=O)c2ccccc2)CC1	.	-79	.	.	.
Cc1ccc(C)c(NC(=O)CSc2nnc(CCCCCNC(=O)OC(C)(C)C)o2)c1	.	.	.	.	36
COc1ccc(Br)cc1S(=O)(=O)NCCCN1CCOCC1	.	-89.7	.	.	.
COc1cccc(NC(=O)CCc2c(C)nc3c4cccnc4nn3c2C)c1	.	/	.	.	.
CCc1ccc(NCc2cc3cc4c(cc3n(CC(=O)Nc3ccc(F)cc3)c2=O)OCCO4)cc1	.	/	.	.	.
COC(=O)c1[nH]c2ccc(C)cc2c1NC(=O)Oc1ccccc1	.	.	.	.	.
